Experimental data from PubChem BioAssay (Tox21).
Results filed as inconclusive are left out. Entries that show only a call come without a potency. Unmarked numbers belong to inactive results. The source made the active and inactive calls. The call rests on the fitted dose curve; in most records, active means well fitted activation curve with a large enough effect in the repeat runs; inconclusive means weak or mixed curves; inactive means flat fitted curve, though single readings scatter. Non-standard residues stand in square brackets, D forms with d. Residues, ends and D or L forms follow the SMILES beside them. *: point of attachment. Sta = CC(C)C[C@H](N)[C@@H](O)CC(=O)O; Isovaleryl = CC(C)CC(=O)*

Assay: A CellTox Green Cytotoxicity Assay to monitor cytotoxicity in HEK293 cells - 16 hour (AID 1224888); further: nearly all actives have a fitted effect of over 35% in size
Settings: CellTox Green fluorescence; series mostly up to 76.8 µM
Outline: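 Cells (HEK293, 600/well) and dye reagent are dispensed together. After 5 h at 37 C, 23 nL compound is pinned in. Plates stay at 37 C for 40 h with fluorescence read at 0h, 8h, 16h, 24h, 32h and 40h.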

SMILES | Potency | activity change
CC(C)CC(=O)N[C@H](C(=O)N[C@H](C(=O)N[C@@H](CC(C)C)[C@@H](O)CC(=O)N[C@@H](C)C(=O)N[C@@H](CC(C)C)[C@@H](O)CC(=O)O)C(C)C)C(C)C (Isovaleryl-VV[Sta]A[Sta]-OH) | inactive | 
CCCCCCC(=O)c1ccccc1 | inactive | 
CNC(=O)c1c(I)c(NC(C)=O)c(I)c(C(=O)O)c1I | inactive | 
CCCCCCCCCCCCCC(=O)OCC | inactive | 
C=CCN(CC=C)CC=C | inactive | 
O=C(O)CCC(=O)Nc1ccc(S(=O)(=O)Nc2nccs2)cc1 | inactive | 
CC(O)C(CO)C(C)O (configuration not stated) | inactive | 
O=C(O)/C=C(\CC(=O)O)C(=O)O | inactive | 
CC(=O)Nc1ccc(S(=O)(=O)Nc2cc(C)on2)cc1 | inactive | 
C[C@@H](CN1CC(=O)NC(=O)C1)N1CC(=O)NC(=O)C1 | inactive | 
CCN(CC)CC | inactive | 
CCCCCCCCOCCC#N | inactive | 
CC/C=C/CCCCCCCCCCOC(C)=O | inactive | 
CC/C=C\CCOC(=O)c1ccccc1 | inactive | 
COC(=O)c1ccc(C(=O)O)cc1 | inactive | 
COC(=O)C(c1ccccc1Cl)N1CCc2sccc2C1 (configuration not stated) | inactive | 
Cc1ccc2ccccc2n1 | inactive | 
CC(C)(C)c1ccc(N)cc1 | inactive | 
Cc1ccccc1OCC(=O)O | inactive | 

SMILES | Potency | activity change
O=C(O)Cc1c(Cl)ccc(Cl)c1Cl | inactive | 
CCCCCCCCCCCCCCBr | inactive | 
C=C(C)C(=O)OCCOC1CC2CC1C1C=CCC21 (configuration not stated) | inactive | 
CCCCCCCC(=O)N(C)C | inactive | 
COC(=O)/C=C(\C)CCC=C(C)C | inactive | 
Clc1cc(Cl)c(Cl)c(Cl)c1Cl | inactive | 
CCCc1ncc(C(=O)O)s1 | inactive | 
Cc1cc(C)c(N)c(Cl)c1 | inactive | 
CC(C)C(=O)Nc1cccc(C2CN3CCSC3=N2)c1 (configuration not stated) | inactive | 
COc1cc(C(=O)NC2CCCNC2)cc(OC)c1OC (configuration not stated) | inactive | 
CCO/C=C1\N=C(c2ccccc2)OC1=O | inactive | 
CCCC(=O)C(CC)Sc1ccoc1C (configuration not stated) | inactive | 
CC(C)(C)C(=O)NCCCC(=O)O | inactive | 
C=CCCCCCCCCCCCCCC |  | -0.657% [at 15.8 µM, stronger effect = higher value]
Clc1ccc2c(c1)Nc1ccccc1S2 | inactive | 
Cc1ccc2cccnc2c1 | inactive | 
Cc1ccc(OC(=O)CC(C)C)cc1 | inactive | 
CC(=O)c1c(C)cc(C(C)(C)C)cc1C | inactive | 
